Source: PubChem BioAssay
An excerpt weighted towards active compounds, which were near 7.9% of everything screened.
HT1080 IDH1KD tx: qHTS for induction of synthetic lethality in tumor cells producing 2HG: qHTS for the HT-1080-IDH1KD cell line; HT-1080 IDH1 knockdown viability, ATP luminescence, 48 h; Potency, µM (titrated, usually from 46.1 µM), inactives show at the top dose activity, negative = toxicity, actives largely listed as cytotoxic; 360,000 compounds, 2% hits;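 note: 0% = DMSO wells and -100% = cell-free medium wells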
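Using the IDH1-knockdown HT-1080 line run in the same batch and compound series as the NT line, viability after 48 h at 37 °C was determined by CellTiter-Glo luminescence and expressed as % activity.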
HT1080NT lethal: qHTS for induction of synthetic lethality in tumor cells producing 2HG: qHTS for the HT-1080-NT fibrosarcoma cell line. HT-1080-NT fibrosarcoma viability, CellTiter-Glo ATP luminescence, 48 h. 360,000 compounds, 1.6% hits. Potency, µM (top dose mostly 46.1 µM), without a hit: at the top dose activity, negative = less viability, actives largely listed as cytotoxic. AID 686970, 2013;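 note: NT is the 2HG producing partner of a matched IDH1 knockdown line; 0% = DMSO-treated cells and -100% = media-only wells without cells; nearly all actives have a fitted effect of over 55% in size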
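750 cells/well, RPMI + 5% FBS; 2 h settle, compound pin-transfer, 48 h at 37 degrees C. CellTiter-Glo 10 min RT, luminescence. Normalized to DMSO and media-only wells.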
KB-V1 MDR tox: qHTS assay for MDR1-selective chemotherapeutics: Primary screen using the drug-selected MDR subline cells KB-V1 | KB-V1 MDR cells viability, CellTiter-Glo, 72 h | Potency, µM (top dose mostly 46.1 µM), most hits filed as cytotoxic | 400,000 compounds, 3.4% hits | AID 1347076, 2019; note: % is set by controls: 0 for no effect and ±100 for the full control effect; nearly all actives have a fitted effect of over 60% in size
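KB-V1 MDR subline cells in DMEM (phenol-red free, 10% FBS) exposed to compounds in qHTS concentration series for 72 h at 37 degrees C. Viability read by CellTiter-Glo luminescence; concentration-effect curves fitted after normalization and correction.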
SW480 rereplic: A quantitative high throughput screen for small molecules that induce DNA re-replication in SW480 colon adenocarcinoma cells; Potency, µM (top dose mostly 46.1 µM), without a hit: at the highest dose re-replication activation, most hits filed as activators; SW480 DNA re-replication, Hoechst DNA content imaging, 48 h; 340,000 compounds, 1.8% hits; note: % of control where 0% means no effect; nearly all actives have a fitted effect of over 55% in size
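250 cells/well; 23 nL cpd via pin tool; 48 hr, 37 C, 5% CO2; Hoechst 40 min; imager read of total nuclear intensity, ex 405/em 500-530 nm.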
MCF10A rereplic: A quantitative high throughput screen for small molecules that induce DNA re-replication in MCF 10a normal breast cells | Potency, µM (top dose mostly 46.1 µM), inactives show top-dose activity, positive = re-replication, most hits filed as activators | AID 624296, 2012 | 350,000 compounds, 2.9% hits | MCF 10A DNA re-replication, Hoechst nuclear intensity, 48 h; note: % of control where 0% means no effect; nearly all actives have a fitted effect of over 50% in size
KB-3-1 tox: qHTS assay for MDR1-selective chemotherapeutics: Primary screen using the parental adenocarcinoma cell KB-3-1. KB-3-1 viability, CellTiter-Glo ATP luminescence, 72 h. Potency, µM (titrated, usually from 46.1 µM), actives largely listed as cytotoxic. 400,000 compounds, 1.4% hits; note: % is set by controls: 0 for no effect and ±100 for the full control effect; nearly all actives have a fitted effect of over 60% in size
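KB-3-1 parental drug-naive adenocarcinoma cells in DMEM/10% FBS, incubated 72 h at 37 C with pin-transferred compounds across a concentration series. Viability by CellTiter-Glo luminescence; concentration-response curves fitted after normalization.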
Active calls of the source: *; i = inactive; ? = inconclusive; · = not tested or not shown; ! = not active in a repeat; [ ] = another dose, or the depositor's remark. Calls come from the whole dose curve; as a rule, active = well fitted curve in the direction sought with a large enough effect; inconclusive = small, poorly fitted or top-dose-only effect, or another doubt; inactive = no such curve, though single readings can be large; an effect the other way counts as inactive or inconclusive. Potency is the fitted concentration of half-maximal effect.

SMILES | HT1080 IDH1KD tx | HT1080NT lethal | KB-V1 MDR tox | SW480 rereplic | MCF10A rereplic | KB-3-1 tox
CCCCOc1ccc(C(=O)NCCN2CCC(n3c(=O)[nH]c4ccccc43)CC2)cc1 | 16µM* | ? | ? | · | · | i
COc1cccc(/C=N/Nc2ccc(C(=O)O)cc2)c1O | 21µM* | 18µM* | ? | -8% | -1% | 16µM*
CC(NC(=O)c1cccnc1)C(=O)N1CCCCC1 (configuration not stated) | 11% | 5% | i | -1% | -2% | i
CCOc1ccccc1N1CCN(CC(=O)Nc2ccnn2C2CCCC2)CC1 | -3% | -1% | ? | 29% | -3% | i
O=C(NC1CCCCC1)C(c1cc2ccccc2o1)N1CCOCC1 (configuration not stated) | 15% | 13% | i | · | · | i
Cc1ccc(Cn2c(-c3nonc3N)nc3ccccc32)cc1 | -7% | -7% | i | 2% | 16% | i
NC(=O)c1ccccc1NC(=O)CC12CC3CC(CC(Br)(C3)C1)C2 | 8% | 2% | i | -34% | -3% | i
Cc1ccc(S(=O)(=O)NC(=O)C2(C)CCN2C(=O)CC2CCCC2)nc1 (configuration not stated) | 24% | ? | i | · | · | i
Cc1ccccc1C(=O)NCCN1CCOCC1 | 8% | 3% | ? | -18% | 0.58µM* | i
OC(CCN1CCCCC1)(c1ccccc1)c1ccccc1 | 6% | 3% | i | -10% | 2% | i
O=C(CCCc1ccccc1)NC(c1ccco1)c1cc(Cl)c2cccnc2c1O (configuration not stated) | · | · | i | · | · | ?
COc1ccc(NC(=O)c2cc(C3CCCCN3S(=O)(=O)c3ccc(C#N)cc3)on2)c(C)c1 (configuration not stated) | 1% | 4% | i | · | · | i
COc1cc([N+](=O)[O-])cc(/C=N/NC(=O)C(C)Nc2cccc3ccccc23)c1O (configuration not stated) | 18µM* | ? | ? | ? | ? | ?
Cc1csc(NC(=O)c2cc(-c3ccccc3)nc3ccccc23)n1 | -24% | -23% | 2.3µM* | -47% | ? | ?
CN(C)C(=O)CCc1ccc2c3c([nH]c2c1)[C@]1(C)[C@@H](C(=O)N2CCOCC2)C[C@H](CC(=O)NCCC2=CCCCC2)C(=O)N1CC3 | 9% | 4% | i | ? | 21% | i
CCC(C)N(C(=O)CSc1ncnc2sccc12)C1CCS(=O)(=O)C1 (configuration not stated) | 0% | -4% | i | 0% | -2% | i
N#CC[n+]1cccc(Br)c1 | · | · | i | · | · | i
O=C(O)c1ccc(/C=N/Nc2ccc(Cl)nn2)cc1 | 10% | 9% | i | -6% | -1% | i
CN1/C(=C\C(=S)NC(=O)c2cccc(Br)c2)C(C)(C)c2ccccc21 | ? | -3% | 8.2µM* | ? | ? | ?
O=C1Nc2ccccc2/C1=C/C(=O)c1cccs1 | ? | ? | i | ? | 21µM* | i
CC(=O)N1c2ccc(C)cc2Sc2c1ccc1ccccc21 | -25% | ? | i | ? | 21µM* | i
COC(=O)Nc1ccc2ccc3c(NC(=O)OC)ccc4ccc1c2c43 | -27% | -16% | · | ? | 21µM* | ·
CCOC(=O)c1c(-c2ccccc2)oc2ccc(OCC(O)CNCCN(C)C)cc12 (configuration not stated) | 13µM* | 18µM* | ? | 19% | ? | ?
COc1cc2c(OC(C)=O)c3c(c(-c4ccc5c(c4)OCO5)c2cc1OC)C(=O)OC3 | 2.1µM* | 2.9µM* | ? | 6% | ? | 3.3µM*!
CCCN(CC(=O)Nc1cc(Cl)cc(Cl)c1)CC(=O)Nc1ccc(F)c(F)c1F | ? | ? | 23µM* | ? | ? | i
SMILES | HT1080 IDH1KD tx | HT1080NT lethal | KB-V1 MDR tox | SW480 rereplic | MCF10A rereplic | KB-3-1 tox
CC1(C)O[C@H]2[C@@H](O1)[C@@H](C(=O)Nc1ccccc1O)O[C@@H]1OC(C)(C)O[C@@H]12 | · | · | ? | · | · | i
C=CCN(CC=C)C(=S)NC(=O)c1ccc(OC)cc1 | 6% | -2% | 16µM* | 1% | -2% | i
Cn1c(=O)n(CCc2ccccc2)c(=O)c2c1nc1n2CCCN1CCc1ccccc1 | 29µM* | 23µM* | 23µM* | ? | 21µM* | i
CCc1cccc(CC)c1NC(=O)Cn1nnc2sc3c(c2c1=O)CCCC3 | · | · | i | · | · | i
COc1cccc(NC(=O)N(CCCN2CCOCC2)C(C)c2cc3cccc(OC)c3o2)c1 (configuration not stated) | -2% | -6% | i | 1% | 1% | i
O=S(=O)(c1ccc(-c2ccon2)s1)N1CCOCC1 | 2% | 5% | i | 0.58µM* | 19% | i
CC(C)(CNC(=O)Cc1ccc(Br)cc1)N1CCOCC1 | 0% | 0% | i | 1% | 0% | i
O=C(CSc1ccc(Br)cc1)NCC(c1cccs1)N1CCOCC1 (configuration not stated) | -10% | -7% | ? | 3% | 10% | 16µM*
CCN(CC)c1ccc(/C=N/NC(=O)C(O)c2ccccc2)cc1 (configuration not stated) | -13% | -28% | i | 0% | 1% | i
Nc1nc(N)c2c(OCC3CCN(Cc4ccccc4F)CC3)cccc2n1 | · | · | ? | · | · | i
